Measured values as given in PubChem BioAssay (NCI).
The panel holds about 79,000 compounds, 15% with a hit somewhere; the sample as a whole holds those more often. No stated cut-off is given here; in the data, active means growth inhibition above about 70%; inactive means the rest.

Columns and labels:
[1] = NCI Yeast Anticancer Drug Screen. Data for the wt1 strain (AID 149);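 further: 0% = growth of vehicle-treated wt1 cultures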; conditions: S. cerevisiae wt1 strain (SPY 50644) growth inhibition, hits give high values
Summary of the method: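 Measured: growth of wt1 yeast under compound versus vehicle treatment, reported as inhibition.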

[2] = NCI Yeast Anticancer Drug Screen. Data for the rad50EPP+ strain (AID 151);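 further: 0% = growth of vehicle-treated control cultures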; conditions: S. cerevisiae rad50 mutant strain, hits give high values
Summary of the method: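 In this screen, rad50EPP+ yeast were exposed to compounds. Growth inhibition was scored against vehicle-treated controls.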

[3] = NCI Yeast Anticancer Drug Screen. Data for the mgt1 strain (AID 153); conditions: S. cerevisiae mgt1 mutant growth inhibition, hits give high values
Summary of the method: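 mgt1 strain exposed; growth vs vehicle control recorded as inhibition.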

[4] = NCI Yeast Anticancer Drug Screen. Data for the rad50 strain (AID 155);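 further: 0% = growth of vehicle-only cultures of the same strain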; conditions: S. cerevisiae rad50 strain growth inhibition, hits give high values
Summary of the method: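 Growth of the mutant yeast was measured after compound exposure and referenced to vehicle-treated cultures.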

[5] = NCI Yeast Anticancer Drug Screen. Data for the mec2-1 strain (AID 157); conditions: S. cerevisiae mec2-1 strain, hits give high values
Summary of the method: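 Vehicle-treated cultures served as reference for growth inhibition of compound-exposed mec2-1 yeast.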

[6] = NCI Yeast Anticancer Drug Screen. Data for the rad14 strain (AID 159);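 further: 0% = growth of vehicle-treated control cultures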; conditions: S. cerevisiae rad14 strain growth inhibition, hits give high values
Summary of the method: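 Here, inhibition of yeast growth was measured after compound exposure, using a strain with a genetic defect in DNA damage repair and vehicle-treated cultures as the reference.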

[7] = NCI Yeast Anticancer Drug Screen. Data for the sgs1 mgt1 strain (AID 161);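 further: 0% = growth of cultures given vehicle only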; conditions: S. cerevisiae sgs1 mgt1 strain, hits give high values
Summary of the method: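 Read-out: growth inhibition vs vehicle controls. Cells: mutant yeast strain deficient in DNA damage repair.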

[8] = NCI Yeast Anticancer Drug Screen. Data for the CLN2oe strain (AID 163);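 further: 0% = growth of vehicle-only control cultures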; conditions: S. cerevisiae CLN2oe strain, hits give high values
Summary of the method: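 Inhibition relative to vehicle-treated yeast is reported. Cells: strain with genetic alteration in cell-cycle control, grown with compound.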

[9] = NCI Yeast Anticancer Drug Screen. Data for the cln2 rad14 strain (AID 165);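 further: 0% = growth equal to vehicle treated cultures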; conditions: S. cerevisiae cln2 rad14 strain, hits give high values
Summary of the method: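 Each compound was tested on cln2 rad14 yeast. Inhibition of growth was calculated against vehicle-exposed controls.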

[10] = NCI Yeast Anticancer Drug Screen. Data for the bub3 strain (AID 167); conditions: S. cerevisiae bub3 mutant strain, hits give high values
Summary of the method: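 Whole-cell yeast assay. The mutant strain was incubated with compounds, and growth inhibition was determined by comparison with vehicle-treated cells.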

[11] = NCI Yeast Anticancer Drug Screen. Data for the wt2 strain (AID 169);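 further: 0% = growth of vehicle-treated yeast cultures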; conditions: S. cerevisiae wt2 strain growth inhibition, hits give high values
Summary of the method: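 Inhibition of yeast growth was determined after compound treatment, normalised to controls receiving only vehicle.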

[12] = NCI Yeast Anticancer Drug Screen. Data for the mlh1 strain (AID 171);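 further: 0% = growth of vehicle-treated control cultures of the same strain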; conditions: S. cerevisiae mlh1 strain growth inhibition, hits give high values
Summary of the method: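 Vehicle-normalised growth inhibition of a repair- or checkpoint-altered yeast strain following compound treatment.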

[13] = NCI Yeast Anticancer Drug Screen. Data for the mlh1 rad18 strain (AID 175); conditions: S. cerevisiae mlh1 rad18 strain growth inhibition, hits give high values
Summary of the method: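 Vehicle-treated cultures served as the reference for growth inhibition in a yeast strain carrying DNA damage repair alterations exposed to each compound.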

[14] = at 5.0 µM (retest, dose inferred, filed as 0.5)
[15] = at 50.0 µM (retest, dose inferred, filed as 5.0)

Measured: growth inhibition

CC(=O)OCC1OC2OC(=O)NC2C(OC(C)=O)C1OC(C)=O (stereo not drawn)
inactive: [1]; at 1.2 µM -3% | [1]; at 3.7 µM -3% | [1]; at 11.0 µM -2% | [1]; at 33.0 µM -2% | [1]; at 100.0 µM -1% | [2]; at 1.2 µM -4% | [2]; at 3.7 µM 0% | [2]; at 11.0 µM -1% | [2]; at 33.0 µM -5% | [2]; at 100.0 µM -8% | [3]; at 1.2 µM -1% | [3]; at 3.7 µM -1% | [3]; at 11.0 µM 1% | [3]; at 33.0 µM -4% | [3]; at 100.0 µM -35% | [4]; at 1.2 µM -5% | [4]; at 3.7 µM -1% | [4]; [14] 5% | [4]; at 11.0 µM 0% | [4]; at 33.0 µM -1% | [4]; [15] -1% | [4]; at 50.0 µM 5.15% | [4]; at 100.0 µM 0% | [5]; at 1.2 µM -2% | [5]; at 3.7 µM -2% | [5]; [14] -7% | [5]; at 11.0 µM -1% | [5]; at 33.0 µM -1% | [5]; [15] 3% | [5]; at 50.0 µM 10.9% | [5]; at 100.0 µM 0% | [6]; at 1.2 µM -2% | [6]; at 3.7 µM -1% | [6]; at 11.0 µM -3% | [6]; at 33.0 µM 2% | [6]; at 100.0 µM 2% | [7]; [14] 2% | [7]; [15] 15% | [7]; at 50.0 µM -17.1% | [8]; at 1.2 µM -3% | [8]; at 3.7 µM 2% | [8]; at 11.0 µM -1% | [8]; at 33.0 µM -4% | [8]; at 100.0 µM 0% | [9]; [14] -21% | [9]; [15] 44% | [9]; at 50.0 µM -15.3% | [10]; at 1.2 µM 13% | [10]; at 3.7 µM 2% | [10]; [14] 3% | [10]; at 11.0 µM -2% | [10]; at 33.0 µM 1% | [10]; [15] 3% | [10]; at 50.0 µM -9.2% | [10]; at 100.0 µM -4% | [11]; at 1.2 µM -3% | [11]; at 3.7 µM -3% | [11]; at 11.0 µM -3% | [11]; at 33.0 µM -4% | [11]; at 100.0 µM -1% | [12]; at 1.2 µM -2% | [12]; at 3.7 µM -3% | [12]; at 11.0 µM -2% | [12]; at 33.0 µM -1% | [12]; at 100.0 µM 0% | [13]; [14] -9% | [13]; [15] 5% | [13]; at 50.0 µM -7.3%
